From PubChem
An excerpt weighted towards active compounds, which were near 1.2% of everything screened.
PGK inhibitor: T. brucei PGK inhibition. P07378. PGK/GAPDH coupled, Kinase-Glo luminescence, 60 min. Potency, µM (titrated, usually from 57.5 µM), for inactives: at the highest dose activity change, negative = inhibition, actives largely listed as inhibitors. 380,000 compounds, 0.043% hits; note: potency is the fitted concentration of half-maximal effect; nearly all actives have a fitted effect of over 60% in size
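Luminescent ATP detection (Kinase-Glo Plus) follows a 60-minute room-temperature incubation, with wells lacking PGK as controls. Buffer: 100 mM TEA (pH 7.6), 5 mM MgCl2, 0.01% Tween-20. Coupling enzyme GAPDH (100 nM final) supplies unstable 1,3-BPG in-well.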
GCN5L2 inh: blocks human GCN5L2 histone acetyltransferase; 390,000 compounds, 0.21% hits; Potency, µM (highest dose often 58.9 µM), for the others: at the highest dose activity change, negative = inhibition, usual class: inhibitors; AID 504327; GCN5L2 HAT assay, ThioGlo1 CoA-SH fluorescence; Q92830; note: potency is the fitted concentration of half-maximal effect
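qHTS, 1536-well. 20nM enzyme, pH 7.5 HEPES/EDTA/Tween-20 buffer; 15 min compound preinc., RT. Start: 75uM H3(1-25), 70uM AcCoA, 50uM ThioGlo1. Read Ex340/Em540 at t=0 (autofluorescence flag) and t=20 min.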
PI4K2A block: inhibitors of human PI4K2A; Q9BTU6; purified PI4K2A, ADP-Glo luminescence, 1 h; stronger effect = lower value; activity change, negative = inhibition, % at 76.9 µM; 420,000 compounds, 0.13% hits; AID 1346378; in the data active = activity change below about -50%; inconclusive = mostly about -30% to -49%;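 note: -100% = wells without enzyme as full effect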
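Compounds are screened against recombinant PI4K2A using PI as substrate and ATP, the latter dispensed at 300 microM. Reactions run one hour at ambient temperature before ADP-Glo detection; full inhibition defined by wells lacking enzyme.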
PI5P4K alpha inh: inhibitors of human PI5P4K alpha; PI5P4Kalpha enzyme, ADP-Glo luminescence, 60 min; stronger effect = lower value; max response, %; 330,000 compounds, 1.2% hits; AID 652105; active = max response of -50% or lower; inconclusive = between -30% and -50%; inactive = -30% or higher; note: value at the top dose of about 77 µM
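qHTS, 1536-well: enzyme/substrate mix, compound by pin tool, 5 microM ATP final; RT 60 min; ADP-Glo reagents 1 (45 min) then 2 (30 min); luminescence.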
Pin1 inh: inhibitors of human Pin1; Q13526; Pin1 FP peptide displacement, HiFluor488, 10 min; Potency, µM (top dose mostly 115 µM), for the others: top-dose activity, negative = inhibition, most hits filed as inhibitors; 390,000 compounds, 0.009% hits; active = well fitted inhibition curve with a large enough effect in the polarisation, with a control signal flat, not every such curve was filed as active; inconclusive = small, poorly fitted or top-dose-only effect, or effect the other way, or a change in a side signal; inactive = no such curve, though single readings can be large or run the other way; the % refers to the polarisation; note: potency is the fitted concentration of half-maximal effect
Target sequence (Q13526 whole entry, looked up): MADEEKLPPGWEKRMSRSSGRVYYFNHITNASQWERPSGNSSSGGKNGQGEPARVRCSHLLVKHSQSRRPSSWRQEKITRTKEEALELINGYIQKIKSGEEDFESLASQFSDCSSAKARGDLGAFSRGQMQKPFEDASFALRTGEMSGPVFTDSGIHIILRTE
RGS12 GoLoco inh: blocks human Gai1 binding to RGS12 GoLoco peptide, red readout; P63096; Gai1:RGS12 GoLoco peptide FP, rhodamine, 10 min; Potency, µM (doses to about 61.6 µM), inactives show top-dose activity, negative = inhibition, hits mostly inhibitors; 230,000 compounds, 0.44% hits; AID 880; active = well fitted inhibition curve with a large enough effect, not every such curve was filed as active; inactive = no such curve, though single readings can be large or run the other way; note: potency is the fitted concentration of half-maximal effect; nearly all actives have a fitted effect of over 30% in size
Target sequence (P63096 whole entry, looked up): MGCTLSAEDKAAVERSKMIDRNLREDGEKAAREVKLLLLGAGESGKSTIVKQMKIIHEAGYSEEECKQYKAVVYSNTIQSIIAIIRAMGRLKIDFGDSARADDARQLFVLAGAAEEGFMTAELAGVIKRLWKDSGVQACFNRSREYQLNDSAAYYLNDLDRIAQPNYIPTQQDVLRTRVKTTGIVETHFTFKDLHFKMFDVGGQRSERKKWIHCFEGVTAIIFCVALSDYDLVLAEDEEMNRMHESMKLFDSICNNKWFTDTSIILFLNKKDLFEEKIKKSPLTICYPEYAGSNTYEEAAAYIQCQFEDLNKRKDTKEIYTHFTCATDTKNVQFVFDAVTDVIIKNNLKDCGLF
ADP-Glo interf: interferes with ADP-Glo detection without enzyme present; shares compounds with PI5P4K alpha inh; ADP-Glo detection counter-screen, luciferase luminescence, no enzyme; Potency, µM (highest dose often 76.9 µM), for the others: top-dose activity change, negative = inhibition, actives largely listed as inhibitors; 1,100 tested, under 10 active; AID 743285
Numbers without * were called inactive; i = inactive; ? = inconclusive; · = not tested or not shown. Unless noted, calls come from the whole dose curve; as a rule, active = well fitted curve in the direction sought with a large enough effect; inconclusive = small, poorly fitted or top-dose-only effect, or another doubt; inactive = no such curve, though single readings can be large; an effect the other way counts as inactive or inconclusive. Unless noted, % is set by controls: 0 for no effect and ±100 for the full control effect.

SMILES	PGK inhibitor	GCN5L2 inh	PI4K2A block	PI5P4K alpha inh	Pin1 inh	RGS12 GoLoco inh	ADP-Glo interf
Cc1c(C)c2c(c(C)c1O)CCC(C)(COc1ccc(CC3SC(=O)NC3=O)cc1)O2 (stereo unspecified)	·	?	-2	·	·	7%	·
O=C(Nc1nc(-c2ccccn2)cs1)C1CC(=O)N(c2ccc3c(c2)OCCO3)C1 (stereo unspecified)	-6%	-10%	-5	-50*	?	30%	-4%
Cc1ccc(-c2nnn(CC(=O)N(CC(=O)NCCC(C)C)c3ccc(F)cc3)n2)cc1	-7%	-3%	0	·	5%	·	·
CO/N=C/Cc1c([N+](=O)[O-])c(C)nn1C	-10%	-8%	-5	1	-1%	-9%	·
O=C(Oc1ccc(N(Cc2cccs2)C2=NS(=O)(=O)c3ccccc32)cc1)c1ccccc1Cl	-8%	-5%	-20	-65*	-4%	1%	0%
COc1ccc(-c2nnn(CC(=O)N(CC(=O)NC3CCCC3)c3ccccc3)n2)cc1OC	-2%	4%	-6	-51*	1%	2%	5%
CC(C)COC(=O)N(C)C[C@@H]1OCc2cnnn2CCCC(=O)N([C@@H](C)CO)C[C@@H]1C	10%	·	-2	-1	·	·	·
CCOC(=O)N1CCN(C(=O)CCS(=O)(=O)c2ccc3c(c2)CCN3C(=O)CC)CC1	-3%	-3%	-1	?	0%	·	-2%
Cc1ccc(C)c(OCCC(=O)OC(C)C(=O)Nc2c(C)n(C)n(-c3ccccc3)c2=O)c1 (stereo unspecified)	-1%	-6%	-1	1	-1%	·	·
CCCN(C(=O)c1cc2c(s1)CCC2)c1c(N)n(Cc2ccccc2)c(=O)[nH]c1=O	-6%	-28%	-6	-66*	?	25%	2%
O=[N+]([O-])c1ccc(-c2cc(-c3ccc(Cl)cc3)n[nH]2)cc1	-6%	-1%	-12	-69*	?	-1%	2%
CCc1nnc(NC(=O)c2ccc(N(C)S(=O)(=O)c3ccccc3)cc2)s1	-11%	-4%	-3	·	-7%	2%	·
CCNC(=O)c1ccccc1SCC(=O)Nc1ccc(F)cc1	i	-4%	-1	-68*	6%	-21%	2%
OC(c1ccc(Cl)c(F)c1)c1ncc(-c2ccc(Oc3ccccc3)cc2)[nH]1 (stereo unspecified)	·	·	0	-57*	·	·	-5%
O=[N+]([O-])c1ccccc1S(=O)(=O)Nc1ccc(S(=O)(=O)Nc2nccs2)cc1	-12%	-3%	-8	-6	-7%	·	·
CCOC(=O)C1=C(CC)Nc2ccccc2N=C1NC(=O)c1ccc(S(=O)(=O)N(C)C)cc1	3%	-1%	0	-51*	7%	15%	1%
CC(C)Cc1nnc(NC(=O)CC(=O)Nc2ccccc2C(=O)O)s1	-6%	2%	1	-57*	4%	4%	0%
COc1ccc2nc(SCC(=O)N3CCN(c4ccc(F)cc4)CC3)c(C#N)cc2c1	-4%	-4%	-12	-50*	?	20%	6%
COc1ccc(/C=C2\CCn3c2nc2cc(C(=O)O)ccc2c3=O)cc1OC	-7%	-7%	-3	?	-6%	4%	·
COc1ccc(S(=O)(=O)N2CCCCC2)cc1C(=O)Nc1cc(C)on1	-2%	-4%	-1	-5	-7%	·	·
Cc1ccc(-c2csc(NC(=O)c3ccccc3Cl)c2C(=O)O)cc1	-4%	-14%	0	-55*	-3%	·	4%
Nc1nc2cc(S(=O)(=O)NC3=NCCCCC3)ccc2s1	-5%	-13%	-8	-8	1%	0%	·
O=C(Oc1cc(=O)oc2ccccc12)c1cccnc1Cl	-2%	-2%	6	2	-1%	-14%	·
